Data from PubChem BioAssay (NCI).
The panel holds about 83,000 compounds, 20% with a hit somewhere; the sample as a whole holds those more often.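 Cell lines were cultured in 96-well plates, exposed to a single compound concentration, and assessed for percent growth 48 hours later.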 Unmarked numbers belong to inactive results. The source made the active and inactive calls. How the source made its calls: active means growth percent below 10; inactive means the rest.

Key:
Assay in all cases: NCI-60 one-dose screen, 48 h (100 = growth as untreated, 0 = no growth, -100 = all killed)
Conditions in all cases: 10 µM unless noted
NCI-H23 lung = test system: NCI-H23 lung
NCI-H226 lung = test system: NCI-H226 lung
NCI-H322M lung = test system: NCI-H322M lung
HOP-62 NSCLC = test system: HOP-62 NSCLC
NCI-H460 lung = test system: NCI-H460 lung
HOP-92 NSCLC = test system: HOP-92 NSCLC
NCI-H522 lung = test system: NCI-H522 lung
A549/ATCC NSCLC = test system: A549/ATCC NSCLC
786-0 renal = test system: 786-0 renal
COLO 205 colon = test system: COLO 205 colon
DU-145 prostate = test system: DU-145 prostate
K-562 leukemia = test system: K-562 leukemia
MALME-3M melanoma = test system: MALME-3M melanoma
RXF 393 renal = test system: RXF 393 renal
SF-268 CNS = test system: SF-268 CNS
SF-295 CNS = test system: SF-295 CNS
SF-539 CNS = test system: SF-539 CNS
UACC-257 melanoma = test system: UACC-257 melanoma
M14 melanoma = test system: M14 melanoma
MDA-MB-231 breast = test system: MDA-MB-231 breast

Structure (SMILES)	growth (NCI-H23 lung)	growth (NCI-H226 lung)	growth (NCI-H322M lung)	growth (HOP-62 NSCLC)	growth (NCI-H460 lung)	growth (HOP-92 NSCLC)	growth (NCI-H522 lung)	growth (A549/ATCC NSCLC)	growth (786-0 renal)	growth (COLO 205 colon)	growth (DU-145 prostate)	growth (K-562 leukemia)	growth (MALME-3M melanoma)	growth (RXF 393 renal)	growth (SF-268 CNS)	growth (SF-295 CNS)	growth (SF-539 CNS)	growth (UACC-257 melanoma)	growth (M14 melanoma)	growth (MDA-MB-231 breast)
CC(C)C(C)(C)C(=O)C(C)(C)C(C)(C)C	90.6%	90.5%	97.9%	103%	101%	88.3%	92.4%	93.3%	108%	104%	107%	96.8%	92.6%	104%	102%	95.8%	98.8%	92.6%	114%	–
CCc1ccccc1C(=O)N(CC)CC	103%	95.4%	105%	103%	104%	107%	105%	97.1%	101%	111%	104%	106%	102%	–	97.5%	97.6%	94.9%	103%	–	100%
Cc1cccnc1NC1OC(=O)c2ccccc21 (stereo not given)	100%	98.6%	96.2%	99.7%	105%	119%	88.6%	96.2%	99.6%	101%	102%	101%	93.7%	118%	124%	–	109%	100%	95.7%	115%
CN(C)c1ccc(/C=C/C(=O)c2ccc(NC(N)=O)cc2)cc1	96.9%	104%	97%	94.1%	102%	103%	95.3%	84.5%	97.1%	112%	98.8%	64.6%	82.3%	107%	99%	98.8%	81.1%	89.9%	86.8%	–
NC(CCl)=NCC12CC3CC(CC(C3)C1)C2	-7.12% (active)	-0.0494% (active)	20.1%	-66.1% (active)	-57.6% (active)	-37.6% (active)	-58.7% (active)	-47.1% (active)	-80.2% (active)	-96% (active)	-42.7% (active)	-15.1% (active)	25.4%	–	-3.73% (active)	26.4%	-11% (active)	-71.2% (active)	-61.3% (active)	-15.8% (active)
O=S(=O)(O)c1cccnc1	115%	105%	84.6%	114%	109%	142%	109%	125%	103%	105%	122%	105%	90.1%	–	103%	108%	95.8%	123%	140%	103%
Cn1c2ccccc2c2nnc(NCCCCO)nc21	84.3%	83.9%	99.3%	81.6%	100%	84.1%	95.3%	92.6%	98.8%	103%	103%	99.7%	98.3%	–	91.1%	113%	92.6%	113%	88%	99.3%
COc1ccc(C2CC(c3ccccc3)=Nc3ccccc3S2)cc1 (stereo not given)	98%	98.2%	90.3%	98.7%	105%	87.1%	77.6%	111%	98.2%	97.1%	99.8%	77.9%	82.5%	–	105%	–	111%	103%	106%	98.9%
S=c1nc2[nH]c3ccccc3c2n[nH]1	96.3%	83.1%	98.9%	-1.58% (active)	99.5%	55.7%	108%	104%	109%	108%	102%	106%	97.7%	–	87.6%	72%	85.1%	107%	107%	86.6%
C[n+]1c(/C=C\C=C\N2CCCCC2)sc2ccccc21	12.1%	17.7%	17.6%	-29.1% (active)	0.479% (active)	-42.3% (active)	-49.3% (active)	-13.7% (active)	-42.4% (active)	-42.7% (active)	23.1%	-14.4% (active)	-4.48% (active)	–	12.9%	-10.3% (active)	4.51% (active)	-44% (active)	0.396% (active)	17.7%
NS(=O)(=O)c1cc(=O)[nH]c(=O)[nH]1	114%	109%	93.7%	107%	111%	172%	74.5%	115%	105%	117%	114%	131%	90.7%	–	110%	109%	111%	113%	102%	115%
O=C(NC1CCCCC1)c1ccc(Cl)cc1	95.7%	92.5%	98.1%	92.8%	101%	95%	96.2%	99.9%	103%	109%	103%	96.5%	106%	–	97.1%	105%	104%	105%	105%	113%
C=C1SC(=Nc2c(C)cccc2C)N(c2nc(Cl)nc(Cl)n2)C12CCCCC2	103%	104%	85.4%	105%	110%	105%	82.9%	96.2%	99.9%	109%	108%	95.2%	90.3%	106%	107%	–	116%	94.6%	97.9%	115%
NNc1ncnc2c1ncn2C1OC(CO)C(O)C1O (stereo not given)	66%	55.8%	40%	15%	2.13% (active)	34.9%	20.1%	18%	35.9%	40.4%	19.3%	30.4%	122%	–	50.3%	38.7%	90.9%	84.9%	31.6%	10.7%
CC(C)(C)CC1(C)NC(=O)NC1=O (stereo not given)	103%	112%	126%	99.1%	120%	107%	150%	120%	98.7%	135%	114%	126%	111%	–	119%	108%	109%	114%	104%	118%
CNc1ccccc1C(=O)N/N=C/C=C/c1ccccc1	39.1%	66.7%	30.8%	26.9%	11%	69.3%	-18.1% (active)	30.7%	35.3%	-1.61% (active)	14.9%	8.9% (active)	31.5%	–	34.9%	-0.27% (active)	21.7%	39.1%	17.1%	49.3%
Clc1ncnc2nc[nH]c12	94.4%	96.3%	104%	83.7%	103%	68.8%	70.5%	101%	101%	101%	91%	90.1%	106%	–	95.8%	107%	86.4%	103%	97.5%	99%
CN(C)c1ncnc2c1cnn2C	103%	98.9%	102%	95.8%	103%	89.2%	106%	93.9%	99%	107%	104%	97%	103%	–	84.6%	94.5%	94.2%	84.2%	103%	109%

Structure (SMILES)	growth (NCI-H23 lung)	growth (NCI-H226 lung)	growth (NCI-H322M lung)	growth (HOP-62 NSCLC)	growth (NCI-H460 lung)	growth (HOP-92 NSCLC)	growth (NCI-H522 lung)	growth (A549/ATCC NSCLC)	growth (786-0 renal)	growth (COLO 205 colon)	growth (DU-145 prostate)	growth (K-562 leukemia)	growth (MALME-3M melanoma)	growth (RXF 393 renal)	growth (SF-268 CNS)	growth (SF-295 CNS)	growth (SF-539 CNS)	growth (UACC-257 melanoma)	growth (M14 melanoma)	growth (MDA-MB-231 breast)
O=S(=O)(c1ccc(NC(=S)NCc2cccnc2)cc1)N1CCCCC1	87%	86.7%	91.4%	83.1%	63%	86.2%	19.1%	65.2%	93.8%	63%	46.9%	33%	90.3%	–	72.6%	–	31.9%	101%	39.7%	95.1%
CCN(C(=O)Nc1ccccc1Cl)c1ccccc1	101%	107%	109%	111%	108%	101%	106%	100%	112%	113%	109%	93.9%	100%	115%	109%	–	104%	102%	111%	109%
Nc1nc2nnc(-c3ccccc3)c(-c3ccccc3)n2n1	97.2%	88.3%	110%	16.7%	100%	61.4%	109%	101%	111%	101%	98.8%	96.3%	125%	–	103%	71%	80.9%	103%	127%	88.7%
CC(C)c1ccccc1NC(=O)N1CCC(C(C)C)CC1	107%	95.4%	97.7%	107%	107%	95.8%	106%	101%	103%	117%	112%	99.4%	105%	101%	115%	–	111%	95.8%	107%	117%
C=CC1=NC(C)(C)CC(C)O1 (stereo not given)	114%	111%	108%	110%	104%	105%	97.5%	104%	103%	116%	113%	107%	107%	–	109%	–	97.8%	95.4%	112%	110%
C=CCNC(=S)N/C=C(/C(=O)c1ccccc1)c1ccccc1	97.4%	104%	111%	96.7%	104%	95.7%	109%	103%	111%	95.3%	109%	102%	–	111%	98.2%	110%	101%	109%	91.9%	107%
Nc1ncnc2c1ncn2C1OC(CO)C2OC21 (stereo not given)	107%	93.8%	118%	96.6%	109%	102%	94.6%	102%	108%	107%	113%	104%	–	103%	104%	106%	110%	98.6%	102%	112%
CCCCCC/C=C\CCCCCCCCCc1cc(O)cc(OC)c1O	11.2%	24.2%	4.07% (active)	21.8%	8.62% (active)	-45% (active)	-76.8% (active)	16.8%	10.6%	-65.3% (active)	26%	7.81% (active)	–	22.7%	9.15% (active)	2.68% (active)	-58.3% (active)	-4.96% (active)	27.3%	-43.1% (active)
CC(C)N1CC(=O)N2CSCC2C1=O (stereo not given)	111%	104%	115%	111%	108%	126%	102%	103%	107%	114%	107%	104%	–	104%	106%	105%	97.6%	108%	104%	120%
CC(C)(N)CO[C@H]1C[C@H]2CC[C@@]1(C)C2(C)C	94.7%	88.5%	96.5%	106%	97.8%	89.2%	92.4%	96.8%	97.6%	109%	102%	123%	97.1%	87.6%	91.5%	97.7%	99.4%	97.1%	90%	–
COc1ccc(Br)c(C=O)c1	91.4%	84.5%	89.8%	67.4%	101%	68.8%	98.2%	92.6%	69.3%	102%	88.1%	11.6%	66.2%	80.1%	60.8%	65.7%	30.5%	79.7%	46.1%	–
CCOc1ccncc1[N+](=O)[O-]	106%	102%	110%	99.1%	108%	102%	106%	97.5%	106%	110%	108%	100%	–	113%	103%	108%	108%	95.2%	106%	114%
S=CN1CCCCC1	105%	98.1%	102%	108%	109%	103%	109%	91.8%	102%	121%	106%	101%	–	102%	96.7%	96%	97.4%	91.8%	106%	108%
Cn1c(=O)[nH]c2ccccc2c1=O	104%	109%	105%	99.6%	111%	143%	96.6%	100%	97.5%	114%	104%	103%	100%	102%	107%	94.4%	98.8%	102%	107%	–
NNC(=O)CCCCl	97.7%	98.7%	107%	107%	111%	137%	104%	100%	108%	118%	108%	105%	–	96.6%	102%	102%	106%	105%	100%	104%
CC(C)(C)[Si](C)(C)OCC1OC(n2cnc3c(N)ncnc32)CC1OS(C)(=O)=O (stereo not given)	106%	101%	109%	104%	105%	98.5%	99%	99.4%	103%	110%	105%	105%	–	102%	97.9%	110%	108%	94.7%	104%	102%
CS(=O)(=O)c1ccc(/C=C\C(=O)O)cc1	106%	96.1%	108%	99.5%	94.3%	94%	99.5%	106%	108%	109%	104%	122%	–	95.7%	94.1%	103%	91.8%	99.7%	–	110%
